This passage reports growth inhibition results from PubChem BioAssay (NCI).

Compounds without any hit were thinned out: in the full panel of roughly 79,000, 15% have a hit. A number with no mark means an inactive call. Activity calls are given as the source filed them. Cut-off read from the data, not from the text of the source: active = growth inhibition above about 70%; inactive = the rest.

The nature of experiment [1]: NCI Yeast Anticancer Drug Screen. Data for the rad50 strain (AID 155).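 Note: 0% = growth of vehicle-only cultures of the same strain.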 The conditions noted are these: S. cerevisiae rad50 strain growth inhibition; at 50.0 µM; stronger effect = higher value. Put shortly: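 Readout: growth inhibition relative to vehicle-treated cultures. Compound exposure was carried out in a genetically defined yeast strain deficient in DNA damage repair.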

Experiment [2] is described as follows: NCI Yeast Anticancer Drug Screen. Data for the mec2-1 strain (AID 157). The conditions noted are these: S. cerevisiae mec2-1 strain, at 50.0 µM, stronger effect = higher value. The gist of the method:
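Mutant yeast (mec2-1) grown with compound; growth inhibition relative to vehicle control reported.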

Experiment [3] in a line: NCI Yeast Anticancer Drug Screen. Data for the sgs1 mgt1 strain (AID 161).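 Note: 0% = growth of cultures given vehicle only.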 The conditions noted are these: S. cerevisiae sgs1 mgt1 strain, at 50.0 µM, stronger effect = higher value. Put shortly: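 This yeast growth screen uses a strain with defined DNA-repair lesions; compound-treated growth is compared with vehicle-treated growth.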
Experiment [4] in a line: NCI Yeast Anticancer Drug Screen. Data for the cln2 rad14 strain (AID 165).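 Note: 0% = growth equal to vehicle treated cultures.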 The following applies: S. cerevisiae cln2 rad14 strain, at 50.0 µM, stronger effect = higher value. Put shortly: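 Readout is yeast growth inhibition versus vehicle-treated controls, using a strain with cln2 and rad14 alterations exposed to compound.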
Experiment [5] in a line: NCI Yeast Anticancer Drug Screen. Data for the bub3 strain (AID 167). The following applies: S. cerevisiae bub3 mutant strain, at 50.0 µM, stronger effect = higher value. Put shortly: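 Readout: yeast growth inhibition, expressed relative to vehicle-only wells. The test organism is a mutant strain from a panel with lesions in DNA repair or checkpoint genes.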
The nature of experiment [6]: NCI Yeast Anticancer Drug Screen. Data for the mlh1 rad18 strain (AID 175). The conditions noted are these: S. cerevisiae mlh1 rad18 strain growth inhibition; at 50.0 µM; stronger effect = higher value. The gist of the method: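 Genetically defined yeast (DNA repair-deficient) exposed to compounds; growth inhibition determined relative to vehicle.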

As to `CC(C1=CC=C2[C@@H]3CCC4CC(N(C)C)CC[C@]4(C)C3CC[C@]12C)N(C)C=O` (some centres not stated), the growth inhibition in experiment [1] was 6.8%; in experiment [2] it was 8.6%; in experiment [3] it was -16.2%; in experiment [4], 6.35%; in experiment [5], 4.45%; in experiment [6] it was 1.65%.

For `c1ccc(-c2ccc(N=NN3CCCC3)cc2)cc1`, the growth inhibition was 0.75% in experiment [1]; -5.6% in experiment [2]; 14.3% in experiment [3]; 6.4% in experiment [4]; -6.15% in experiment [5]; 8.1% in experiment [6].

`OCCN(CCO)c1nc(N(CCO)CCO)nc(N(CCO)CCO)n1`: the growth inhibition is 19.8% in experiment [1]; 16.4% in experiment [2]; 20.2% in experiment [3]; 31.5% in experiment [4]; 17.2% in experiment [5]; 19.6% in experiment [6].

As to `CS(=O)(=O)Oc1ncc(Cl)cc1Cl`, the growth inhibition in experiment [1] was -15.4%; in experiment [2], 2%; in experiment [3], -1.85%; in experiment [4], 14.5%; in experiment [5], 1.35%; in experiment [6], -8.1%.

For the molecule `CN(C)CCCN1CCc2c([nH]c3ccccc23)C1c1cccnc1` (configuration not stated), the growth inhibition in experiment [1] is -3.35%; in experiment [2], -14.8%; in experiment [3], -0.45%; in experiment [4], -0.75%; in experiment [5], -6.2%; in experiment [6], -21.1%.

Turning to `COC(=O)c1c(O)c(C#N)c2[nH]c3ccccc3n2c1=O`, the growth inhibition in experiment [1] is -22.6%; in experiment [2] it was -16.6%; in experiment [3], -10.6%; in experiment [4], 7.85%; in experiment [5], -4.4%; in experiment [6] it was -18.4%.

`COc1cccc(N2C(=O)CC(=P(c3ccccc3)(c3ccccc3)c3ccccc3)C2=O)c1`: the growth inhibition is 40% in experiment [1]; 20.6% in experiment [2]; 23.9% in experiment [3]; -21.7% in experiment [4]; -7.9% in experiment [5]; 13.4% in experiment [6].

`CC1(C)CCC2(C(=O)OC3OC(CO)C(O)C(O)C3O)CCC3(CO)C(=CCC4C5(C)CC(O)C(O)C(C)(C(=O)OC6OC(CO)C(O)C(O)C6O)C5CCC43C)C2C1` (configuration not stated): the growth inhibition is 2.3% in experiment [1]; 4.45% in experiment [2]; 17.6% in experiment [3]; 23.2% in experiment [4]; 19.3% in experiment [5]; -92.2% in experiment [6].

With `Cc1nc2ccccn2c1N=Nc1ccc(C(=O)NN)cc1`, the growth inhibition in experiment [1] is 7.3%; in experiment [2], -15.1%; in experiment [3], 0.1%; in experiment [4], 10.8%; in experiment [5], -10.8%; in experiment [6] it was -18.4%.

With `O=S=C1SC2CCCCC2S1` (configuration not stated), the growth inhibition is 2.75% in experiment [1]; 4.15% in experiment [2]; -5.4% in experiment [3]; -9.05% in experiment [4]; -9.45% in experiment [5]; 8.1% in experiment [6].

Take `O=C(c1nc2ccc(Cl)cc2[nH]c1=O)C(O)c1ccccc1` (configuration not stated): the growth inhibition in experiment [1] was 47.5%; in experiment [2], 6.95%; in experiment [3] it was 39.4%; in experiment [4], 42.9%; in experiment [5], 28.9%; in experiment [6], 41.8%.

As to `O=C1/C(=C\c2ccccn2)c2ccccc2N1Cc1ccccc1`, the growth inhibition is 7.6% in experiment [1]; 1.25% in experiment [2]; 8.75% in experiment [3]; 16.9% in experiment [4]; 11.2% in experiment [5]; 22.3% in experiment [6].

For the molecule `CN(C)c1nc(=S)c2cn[nH]c2[nH]1`, the growth inhibition was 0.1% in experiment [1]; 0% in experiment [2]; -3.7% in experiment [3]; -21.8% in experiment [4]; 6% in experiment [5]; -1.2% in experiment [6].

`CCc1nc(N)nc(N)c1-c1ccc(Cl)c([N+](=O)[O-])c1`: the growth inhibition was 4.35% in experiment [1]; 4.95% in experiment [2]; -8.35% in experiment [3]; -7.1% in experiment [4]; -31.1% in experiment [5]; -13.6% in experiment [6].

In the case of `c1ccn2c(CCc3nnc4ccccn34)nnc2c1`, the growth inhibition in experiment [1] is -1.75%; in experiment [2] it was -8.4%; in experiment [3], -6.35%; in experiment [4], -18.3%; in experiment [5], -1.9%; in experiment [6], -13.1%.

For the molecule `CCCCCCCCCCCCCCCCCC(C)O` (configuration not stated), the growth inhibition in experiment [1] was -8.7%; in experiment [2] it was -13.2%; in experiment [3] it was -1.05%; in experiment [4], 1.85%; in experiment [5], -10.4%; in experiment [6] it was -10.8%.

On to `CCOC(=O)/C=C\SCCC(=O)O`, for which the growth inhibition is 10.1% in experiment [1]; 11.1% in experiment [2]; 15.8% in experiment [3]; 25.9% in experiment [4]; 27.1% in experiment [5]; 41.9% in experiment [6].

Turning to `CCCCCCCC/C=C\CCCCCCCC(=O)N(CCOC(=O)CCC(=O)OCCN(C(=O)CCCCCCC/C=C\CCCCCCCC)C1CCCCC1)C1CCCCC1`, the growth inhibition is -5.15% in experiment [1]; -9.25% in experiment [2]; -17.4% in experiment [3]; -3.2% in experiment [4]; -4.25% in experiment [5]; 16.8% in experiment [6].

Consider `CCCCCCCCCCCCCCCCN1c2ccccc2C(C)(C)C12C=Cc1cccc([N+](=O)[O-])c1O2` (configuration not stated), for which the growth inhibition in experiment [1] is 2.85%; in experiment [2] it was -0.6%; in experiment [3], 13.7%; in experiment [4] it was 14.2%; in experiment [5] it was -3.1%; in experiment [6], -3.2%.

With `CCOC(=O)/C(C#N)=C/N=c1ccccn1C`, the growth inhibition was 5.1% in experiment [1]; -7.95% in experiment [2]; -1.3% in experiment [3]; -25.1% in experiment [4]; -6.6% in experiment [5]; -4.5% in experiment [6].

For the molecule `Clc1ccc(/C=C2\c3ccccc3-c3nc4ccccc4nc32)cc1`, the growth inhibition in experiment [1] is -6.7%; in experiment [2] it was -8.05%; in experiment [3] it was -8.65%; in experiment [4], -13.4%; in experiment [5] it was -8.25%; in experiment [6] it was -21.9%.

With `CCN1CC(O)Cc2ccccc21` (configuration not stated), the growth inhibition in experiment [1] was -3.55%; in experiment [2], 8.55%; in experiment [3] it was 11.2%; in experiment [4], 1.4%; in experiment [5], -8.35%; in experiment [6], -3.5%.

For the molecule `CN(C)/C=N\c1ncnc2c1ccn2C1OC(CO)C(O)C1O` (configuration not stated), the growth inhibition in experiment [1] was -2.15%; in experiment [2], -5.4%; in experiment [3], -10.3%; in experiment [4], 10.2%; in experiment [5], 3.15%; in experiment [6] it was -4.7%.

For the molecule `Cc1nc2ccccc2c(=O)n1NC(=S)Nc1ccc(Cl)cc1`, the growth inhibition in experiment [1] is 3.6%; in experiment [2], -31.2%; in experiment [3], 4.25%; in experiment [4], -23.6%; in experiment [5], -18.4%; in experiment [6] it was -14.9%.

As for `COc1ccc2nccc(SCC(=O)O)c2c1`, the growth inhibition was -5.25% in experiment [1]; 8.25% in experiment [2]; -29.6% in experiment [3]; 18.9% in experiment [4]; 37% in experiment [5]; 1.85% in experiment [6].

In the case of `COc1ccc(/C(=N\O)C(c2ccc(OC)cc2)C(Cl)(Cl)Cl)cc1` (configuration not stated), the growth inhibition in experiment [1] was 52.8%; in experiment [2], 38.9%; in experiment [3], 38.9%; in experiment [4] it was 14.7%; in experiment [5], 16.6%; in experiment [6], 44.9%.

For `OC(C1CCCCCCCCCC1)C(O)C1CCCCCCCCCC1` (configuration not stated), the growth inhibition in experiment [1] was -35.5%; in experiment [2], -38.6%; in experiment [3], 2.8%; in experiment [4], 15.3%; in experiment [5], -38%; in experiment [6], -8.85%.

Consider `O=C(c1ccc(Br)cc1)C(C(c1ccccc1)N1CCOCC1)N1CCOCC1` (configuration not stated), for which the growth inhibition in experiment [1] was 3.1%; in experiment [2], -1.1%; in experiment [3] it was -9.6%; in experiment [4], -19.5%; in experiment [5] it was -20.6%; in experiment [6], 31.9%.

Regarding `CCOC(=O)c1nc(N(C)C)oc(=O)c1C`, the growth inhibition in experiment [1] was 25.1%; in experiment [2] it was 33.1%; in experiment [3], 28.1%; in experiment [4], -0.7%; in experiment [5], 18.6%; in experiment [6] it was 13.6%.

In the case of `CN(C)CCNC(=O)Cn1cc([N+](=O)[O-])c(=O)c2ccccc21`, the growth inhibition is -12.9% in experiment [1]; -13.1% in experiment [2]; -8.8% in experiment [3]; 18.9% in experiment [4]; -7.2% in experiment [5]; -31.1% in experiment [6].

On to `NC(=S)n1nc(-c2ccccc2)c(N=Nc2ccccc2[N+](=O)[O-])c1-c1ccccc1`, for which the growth inhibition in experiment [1] is 13.2%; in experiment [2], 2.5%; in experiment [3] it was -3.15%; in experiment [4] it was -35.6%; in experiment [5], 3.6%; in experiment [6], 9.45%.

For `CCOC(=O)C1C(C)=CC(=O)CC1C(C)C` (configuration not stated), the growth inhibition was 4.1% in experiment [1]; -8.5% in experiment [2]; 5.7% in experiment [3]; -20.6% in experiment [4]; -15.8% in experiment [5]; 5.2% in experiment [6].

Consider `COC(=O)CCCCC#CCCCCC(=O)OC`, for which the growth inhibition was 3.25% in experiment [1]; 38.6% in experiment [2]; -4.65% in experiment [3]; -2.6% in experiment [4]; 12.2% in experiment [5]; 12.9% in experiment [6].

As to `O=C(NCc1ccc2ccc3cccnc3c2n1)c1ccc[n+](Cc2ccccc2)c1`, the growth inhibition in experiment [1] was -6.1%; in experiment [2], -11.6%; in experiment [3] it was 5.65%; in experiment [4], 3.5%; in experiment [5], 10.1%; in experiment [6], 1.75%.

On to `CN(C)CC1CCC/C1=N/OC(=O)c1ccccc1` (configuration not stated), for which the growth inhibition in experiment [1] was 6.85%; in experiment [2] it was -6.7%; in experiment [3] it was -20%; in experiment [4], -17.9%; in experiment [5] it was -6.4%; in experiment [6], 16.9%.

Take `S=C1N=C2c3ccccc3C2C(=S)S1` (configuration not stated): the growth inhibition in experiment [1] was -4.8%; in experiment [2], -12.8%; in experiment [3] it was 0%; in experiment [4], -24.9%; in experiment [5], 4.75%; in experiment [6], -7.25%.

Take `C[C@@]12CCC3C1C=C1C(=O)c4cc(O)ccc4C(=O)[C@]1(O2)[C@@]3(C)C=O`: the growth inhibition is -10.7% in experiment [1]; 2% in experiment [2]; 78.8% (active) in experiment [3]; 51.1% in experiment [4]; 76.3% (active) in experiment [5]; 89.7% (active) in experiment [6].
